The text below walks through data of PubChem BioAssay (EPA / NIEHS).

Test [1] in a line: APR_HepG2_CellCycleArrest_24hr: Apredica 24-hour HepG2 Assay for Cell Cycle Arrest (AID 2282905).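 Also: cell cycle arrest scored as ratio of 2N to 4N nuclear DNA content.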 The settings on record: imaging, actives raise or lower the signal. In a few lines:
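Readout: Hoechst 33342 nuclear DNA content by high-content fluorescent imaging, six images/well, 20x. Human HepG2 liver cells, 24 hr compound exposure, 0.39–200 uM, final DMSO 0.5% v/v. Gain or loss fitted relative to DMSO baseline.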

A short description of test [2]: APR_HepG2_NuclearSize_24hr: Apredica 24-hour HepG2 Assay for Nuclear Size (AID 2282907). Particulars: high-content imaging, actives raise or lower the signal. In a few lines:
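Read-out: nuclear diameter from Hoechst 33342 (2 ug/mL) imaging of fixed HepG2 cells, 20x, six fields/well. Compounds ran at 0.39–200 uM for 24 hr, 0.5% DMSO final. Gain or loss was fitted bidirectionally relative to the DMSO baseline.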

Test [3] can be described thus: APR_HepG2_CellLoss_24hr: Apredica 24-hour HepG2 Assay for Cell Loss (AID 2282908).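 As to AC50: fit in both directions so a hit may be cell loss or gain.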 The settings on record: high-content imaging. Summed up:
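Read-out: Hoechst 33342-stained nuclei counted by automated fluorescence imaging after formaldehyde fixation and Triton permeabilization. Ten concentrations, 0.39 to 200 uM, duplicate wells, 0.5% DMSO final. Gain or loss of signal fitted relative to DMSO baseline.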

Test [4] in a line: APR_HepG2_MicrotubuleCSK_24hr: Apredica 24-hour HepG2 Assay for Microtubule CSK Stabilty (AID 2282909). Particulars: HepG2 microtubule cytoskeleton imaging, actives raise or lower the signal. In a few lines: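 Read-out: alpha-tubulin immunofluorescence intensity by automated high-content imaging of fixed HepG2 cells after 24 h compound treatment. Ten concentrations, 0.39 to 200 uM, in duplicate; DMSO 0.5% v/v. Taxol positive control; DMSO-normalized bidirectional curve fitting.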

The nature of test [5]: APR_HepG2_MitoticArrest_24hr: Apredica 24-hour HepG2 Assay for Mitotic Arrest (AID 2282910). Particulars: high-content imaging, actives raise or lower the signal. In a few lines: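 HepG2, 24 hr dosing, 0.39–200 uM, 0.5% DMSO final. Formaldehyde-fixed, Triton-permeabilised, anti-phospho-histone H3 plus Hoechst. ArrayScan imaging at 20x; bidirectional fit vs DMSO baseline.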

Test [6] can be described thus: APR_HepG2_MitoMembPot_24hr: Apredica 24-hour HepG2 Assay for Mitochondrial Membrane Potential (AID 2282911). The settings on record: imaging, actives raise or lower the signal. Summed up:
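Mitochondrial dye uptake (MitoTracker Red CMXRos, 250 nM, 30 min pre-fixation) in HepG2 after 24 hr compound exposure, 0.39–200 uM; ArrayScan images at 20x, activity fitted in both directions relative to DMSO.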

Test [7] is described as follows: APR_HepG2_MitoMass_24hr: Apredica 24-hour HepG2 Assay for Mitochondrial Mass (AID 2282912). Particulars: high-content imaging, actives raise or lower the signal. Summed up: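 HepG2, 24 hr dosing, 10 concentrations 0.39–200 uM in duplicate, DMSO 0.5% final. MitoTracker Red CMXRos 250 nM, 30 min pre-fix; 3.7% formaldehyde fix. Imaging-based fluorescence intensity; gain/loss fit vs DMSO baseline.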

A short description of test [8]: APR_HepG2_p53Act_24hr: Apredica 24-hour HepG2 Assay for p53 Activation (AID 2282913).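 Also: p53 protein immunofluorescence averaged per cell in HepG2 with Hoechst nuclei.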 Particulars: high-content imaging, actives raise or lower the signal. In a few lines: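 Following 24 hr dosing of HepG2 at 0.39–200 uM, the cells undergo formaldehyde fixation, Triton permeabilization and multiplexed antibody labeling that includes p53 (Cy5). Signal from the imaging is referenced to DMSO solvent controls.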

Test [9] in a line: APR_HepG2_CellCycleArrest_72hr: Apredica 72-hour HepG2 Assay for Cell Cycle Arrest (AID 2282914). Particulars: high-content imaging, actives raise or lower the signal. Summed up: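 Using multiplexed high-content imaging, HepG2 nuclei stained with Hoechst 33342 (2 ug/mL) were analysed for DNA content after fixation and permeabilization. Treatment lasted 72 hr across 0.39–200 uM in duplicate with final DMSO 0.5% v/v; DMSO served as negative control.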

A short description of test [10]: APR_HepG2_P-H2AX_72hr: Apredica 72-hour HepG2 Assay for H2AX Phosphorylation (AID 2282916).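 Also: phospho-histone H2A.x immunostain intensity per cell marking DNA damage.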 The settings on record: imaging, actives raise or lower the signal. Summed up: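 Readout: phospho-H2A.x immunofluorescence (FITC secondary) plus Hoechst nuclear stain, high-content imaging at 20x, six fields/well. HepG2, 72 hr compound exposure, 0.39–200 uM, final DMSO 0.5% v/v. Gain or loss fitted relative to DMSO baseline.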

Test [11] in a line: APR_HepG2_MitoMembPot_72hr: Apredica 72-hour HepG2 Assay for Mitochondrial Membrane Potential (AID 2282917). The settings on record: imaging, actives raise or lower the signal. Summed up: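 HepG2 cells dosed 72 hr with compound at 0.39–200 uM in duplicate, 0.5% v/v DMSO final. Mitochondria stained with 250 nM MitoTracker Red CMXRos for 30 min before formaldehyde fixation, imaged by high-content fluorescence; bidirectional fit versus DMSO.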

Test [12] in a line: APR_HepG2_MitoticArrest_72hr: Apredica 72-hour HepG2 Assay for Mitotic Arrest (AID 2282918). Particulars: high-content imaging, actives raise or lower the signal. Summed up: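 Using high-content imaging of fixed HepG2 cells, phospho-histone H3 signal was measured following a 72 hr incubation with ten-point compound dilutions up to 200 uM. DMSO served as the negative control and baseline for bidirectional curve fitting.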

Test [13] is described as follows: APR_HepG2_MicrotubuleCSK_72hr: Apredica 72-hour HepG2 Assay for Microtubule CSK Stabilty (AID 2282919). The settings on record: HepG2 microtubule cytoskeleton, high-content imaging, actives raise or lower the signal. Summed up:
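HepG2, 72 hr cmpd exposure, 0.39–200 uM (10 pts, duplicate), 0.5% DMSO. 3.7% formaldehyde fix, 0.5% Triton perm, anti-alpha-tubulin/Cy5 plus Hoechst. HCS fluorescence intensity; bidirectional fit vs DMSO baseline; taxol as positive control.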

Test [14] in a line: APR_HepG2_P-H2AX_24hr: Apredica 24-hour HepG2 Assay for H2AX Phosphorylation (AID 2282920). The settings on record: high-content imaging, actives raise or lower the signal. Summed up: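 Human HepG2 liver cells, treated 24 hr with test chemicals (0.39–200 uM, final DMSO 0.5% v/v), are fixed and co-stained for phospho-H2A.x and c-Jun with Hoechst. Imaged intensity is fitted in both directions against DMSO controls.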

A short description of test [15]: APR_HepG2_StressKinase_72hr: Apredica 72-hour HepG2 Assay for Stress Kinase (AID 2282921). The settings on record: HepG2 stress kinase (phospho-c-Jun) imaging, actives raise or lower the signal. Summed up:
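Phospho-c-Jun immunofluorescence measured by high-content imaging at 20x, six fields per well; bidirectional curve fitting against DMSO as baseline. Dosing: 0.39–200 uM, 72 h, 0.5% DMSO final.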

Test [16] in a line: APR_HepG2_StressKinase_24hr: Apredica 24-hour HepG2 Assay for Stress Kinase (AID 2282922). The settings on record: HepG2 stress kinase (phospho-c-Jun) imaging, actives raise or lower the signal. In a few lines:
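Read-out: phospho-c-Jun immunofluorescence (Cy3 secondary) quantified by high-content imaging at 20x, nuclei defined by Hoechst 33342. Human HepG2 liver cells dosed 24 hr, 0.39–200 uM, DMSO 0.5% v/v; gain or loss of signal fitted relative to DMSO.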

Test [17] is described as follows: APR_HepG2_p53Act_72hr: Apredica 72-hour HepG2 Assay for p53 Activation (AID 2282923).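 Also: average cellular p53 protein immunofluorescence intensity in HepG2 cells.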 The settings on record: high-content imaging, actives raise or lower the signal. In a few lines: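 Readout: p53 immunofluorescence quantified by automated high-content imaging at 20x, six fields per well, nuclei located via Hoechst. Dosing ran 72 hr over ten concentrations from 0.39 to 200 uM; bidirectional curve fitting against DMSO baseline.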

Test [18] can be described thus: APR_HepG2_MitoMass_72hr: Apredica 72-hour HepG2 Assay for Mitochondrial Mass (AID 2282924).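 Also: MitoTracker Red CMXRos stain intensity per cell imaged as mitochondrial mass.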 The settings on record: high-content imaging, actives raise or lower the signal. In a few lines: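 Read-out: MitoTracker Red fluorescence intensity from automated imaging (20x, six fields per well) in human HepG2 liver cells. Dosing ran 72 hr, 0.39–200 uM, 0.5% DMSO; bidirectional curve fitting versus DMSO baseline.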

Test [19] in a line: APR_HepG2_NuclearSize_72hr: Apredica 72-hour HepG2 Assay for Nuclear Size (AID 2282925). Particulars: high-content imaging, actives raise or lower the signal. In a few lines: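 Read-out: nuclear diameter from Hoechst 33342 images (ArrayScan, 20x, six fields/well), via cell-cycle image analysis. HepG2 were dosed 0.39–200 uM for 72 hr in 0.5% DMSO. Bidirectional fit relative to DMSO.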

Test [20] in a line: APR_HepG2_CellLoss_72hr: Apredica 72-hour HepG2 Assay for Cell Loss (AID 2282915). Particulars: high-content imaging. In a few lines: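 HepG2 cells exposed 72 h to compound at 0.39–200 uM (10 concentrations, duplicate) in 0.5% DMSO. Fixed with 3.7% formaldehyde and Hoechst 33342-stained. Imaged at 20x; nuclear count gives cell number, fitted bidirectionally versus DMSO.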

Activity calls are given as the source filed them. The calls were made as follows: active = hit-call score of the fitted dose curve at least 0.9, where 1 is the maximum; inactive = score below 0.9.

Turning to `CCN(Cc1cccc(S(=O)(=O)O)c1)c1ccc(C(=C2C=CC(=[N+](CC)Cc3cccc(S(=O)(=O)O)c3)C=C2)c2ccccc2S(=O)(=O)[O-])cc1`, the molecule was classed as inactive in test [1], in test [2], in test [3], in [4], in test [5] and in test [6]. In addition, the call in test [7], in [8], in [9], in test [10], in test [11] and in test [12] was inactive. In addition, the molecule was classed as inactive in [13], in test [14], in test [15], in [16], in test [17] and in test [18]. Also, in test [19], the molecule was called inactive.
As for `O=C(O)Cc1cc(I)c(Oc2ccc(O)c(I)c2)c(I)c1`, the molecule was classed as inactive in test [1], in test [2], in test [3], in test [4], in test [5] and in test [6]. The outcome in test [7], in test [8], in test [9], in test [20], in test [10] and in [11] was inactive. Also, the molecule was called inactive in test [12], in test [13], in test [14], in test [15], in test [16] and in test [17]. The molecule was classed as inactive in test [18] and in [19].
Consider `CCCCOC(=O)CC(CC(=O)OCCCC)(OC(C)=O)C(=O)OCCCC`, for which the outcome in [1], in test [2], in test [4], in [5], in [7] and in test [9] was inactive. Moreover, the molecule was classed as inactive in test [14], in test [16], in [18] and in [19]. Besides, the AC50 – broadly, the concentration giving half of the maximal activity seen – in test [3] is 27.7 µM (active); in [6], 70.8 µM (active); in test [8] it was 53.9 µM (active); in test [20] it was 42.5 µM (active); in test [10], 56.2 µM (active); in test [12] it was 42 µM (active). The figures for the AC50 in test [13], in [15] and in test [17] were 43.6 µM (active), 56.4 µM (active) and 57.9 µM (active), respectively.
On to `CC(=O)N1CCN(c2ccc(OC[C@H]3CO[C@](Cn4ccnc4)(c4ccc(Cl)cc4Cl)O3)cc2)CC1`, for which the call in [1], in [2], in test [5], in test [7], in test [8] and in test [9] was inactive. For the same molecule, the molecule was called inactive in test [13], in test [14], in [15], in test [18] and in [19]. Moreover, the AC50 in [3] is 28.6 µM (active); in test [4], 103 µM (active); in test [6] it was 118 µM (active); in test [20] it was 23.5 µM (active); in [10], 32.3 µM (active); in test [12], 75.9 µM (active). Besides, the AC50 was 74.9 µM (active) in [16] and 14.5 µM (active) in [17].
On to `CCCCCc1ccc(N)cc1`, for which the outcome in test [1], in [2], in test [3], in [4], in [5] and in [6] was inactive. Further, the outcome in test [7], in test [8], in test [9], in test [20], in [10] and in test [11] was inactive. In addition, the result in [12], in test [13], in test [14], in test [15], in test [16] and in test [17] was inactive. Moreover, the call in [18] and in test [19] was inactive.
With `Oc1ccc2ccccc2c1`, the molecule was called inactive in test [1], in test [2], in test [3], in test [4], in [5] and in test [6]. The molecule was classed as inactive in test [7], in test [8], in test [9], in test [20], in test [10] and in test [11]. Further, the outcome in test [12], in [13], in [14], in [15], in test [16] and in [17] was inactive. The outcome in [18] and in test [19] was inactive.
